Most compounds without a hit are left out; they make up all but 6.7% or so of the library.
BoNT-A LC inh2 – BoNT A light chain protease inhibition. inhibition, % at 10 µM. actives 0.17% (n = 360,000). AID 588499. multiplex microsphere protease substrate cleavage, flow cytometry
BoNT-F LC inh – inhibitors of Botulinum neurotoxin F light chain protease. Multiplex microsphere protease cleavage assay, flow cytometry. inhibition, % at 10 µM. actives 0.22% (n = 360,000). AID 588497; in the data active = inhibition above about 35%, passing the limit was not always enough; inconclusive = no clear call, values can overlap the other calls
Autofluor counter – flagged as autofluorescent in microsphere protease counterscreen | compound autofluorescence counterscreen, microsphere flow cytometry; active compounds read high | actives 3.1% (n = 360,000) | fluorescence intensity (concentration not given with the values) | AID 624483; in the data active = fluorescence intensity above about 16000; inconclusive = no clear call, values can overlap the other calls
GDH-TPI counter-1 – inhibits GDH-TPI coupling enzymes, artifact for Mtb FBA screen | GDH-TPI coupled enzyme counterscreen, NADH absorbance | AID 588335 | inhibition, % at 4.8 µM | actives 1.2% (n = 360,000); in the data active = inhibition above about 30%
FBA Mtb inh – Mtb fructose-bisphosphate aldolase inhibition; inhibition, % at 1 µM; purified M. tuberculosis FBA, fluorescence read-out; actives 2.3% (n = 360,000); P9WQA3; AID 588726; in the data active = inhibition above about 27%
Anthrax LF inh2 – blocks Bacillus anthracis lethal factor protease | P15917 | multiplex microsphere protease cleavage assay, LF | inhibition, % at 10 µM | actives 0.12% (n = 360,000)
Mtb FBA confirm – Mtb FBA inhibition, confirmed; shares compounds with FBA Mtb inh; purified M. tuberculosis FBA, fluorescence read-out; inhibition, % at 1 µM; actives 78% (n = 5,600); AID 651616; in the data active = inhibition above about 27%
GDH-TPI counter-2 – GDH-TPI inhibition counter-screen for FBA inhibitors. GDH-TPI coupled enzyme counterscreen, fluorescence. shares compounds with FBA Mtb inh. inhibition, % at 1 µM. actives 81% (n = 5,600); in the data active = inhibition above about 10%
GDH-TPI dose – GDH-TPI dose response counter-screen for Mtb FBA; shares compounds with FBA Mtb inh; GDH-TPI coupled enzyme assay, fluorescence, artifact counterscreen; IC50, µM; actives 79% (n = 170); AID 652145; call rule not given here
Hits are given with their value; – = inactive; ? = inconclusive; · = no result given; + = active, no number. Rule as the data show it, unless noted: active = inhibition above about 30%; inconclusive = no clear call, values can overlap the other calls; inactive = below that.

SMILES	BoNT-A LC inh2	BoNT-F LC inh	Autofluor counter	GDH-TPI counter-1	FBA Mtb inh	Anthrax LF inh2	Mtb FBA confirm	GDH-TPI counter-2	others
COc1ccccc1CCC(=O)Nc1ccc2c(c1)c(=O)n(C)n2Cc1cccc(C(F)(F)F)c1	–	–	–	–	93.6	–	+	196.6
COCCCn1cnc2c(c1=O)c1nc3ccccc3nc1n2-c1ccccc1	–	–	–	–	–	–	·	·
COc1ccc(C(=O)NC(C)c2ccccc2)cc1Br (stereo unspecified)	–	–	–	–	–	–	·	·
Cc1ccc(/C(N)=N/OC(=O)N2c3ccccc3Sc3ccccc32)cc1	–	–	–	–	–	–	·	·
Cc1cc(N2CCOCC2)nc2ccc(NC(=O)CCC(=O)N3CCN(c4ccc(F)cc4)CC3)cc12	–	–	–	–	62.9	–	84.0	52.0
CCCC(=O)Nc1ccc(C(=O)NNC(=S)NC(=O)c2cccs2)cc1	–	–	–	–	–	–	·	·
COc1ccc(-c2cn3ccc4ccccc4c3n2)cc1	–	–	–	–	44	–	–	–
CCN1CCN(c2ccc(S(=O)(=O)N3CCCCC3)cc2NC(=O)Cc2ccccc2)CC1	–	–	–	–	–	–	·	·
COc1ccc(S(=O)(=O)N(CCCN2CCCC2=O)Cc2cc3c(C)cc(C)cc3[nH]c2=O)cc1	–	–	–	–	32.6	–	–	–	GDH-TPI dose=–
Cc1c(/C=N\NC(=O)c2c[nH]c3ccccc23)cnn1C	–	–	–	–	–	–	·	·
Cc1oc2c(c(C)cc3oc(=O)c(CC(=O)NCCCO)c(C)c32)c1C	–	–	–	–	–	–	·	·
CN1CCN(C(=O)C2Cc3c(-c4ccc5c(c4)OCO5)ccnc3O2)CC1 (stereo unspecified)	–	–	–	–	40.2	–	–	–	GDH-TPI dose=3.08
CCOC(=O)c1sc2nc(C)nc(NCc3ccc(F)cc3)c2c1C	–	–	–	–	41	–	44	46
CCc1c(C)nc2ncnn2c1N1CCCC(C(=O)Nc2cc(F)ccc2C)C1 (stereo unspecified)	–	–	–	–	28.4	–	–	–
O=C(CN1CCCN(S(=O)(=O)c2ccc(Br)s2)CC1)Nc1ccc(Cl)cc1	–	–	–	–	–	–	·	·
CC(=O)NCCNC(=O)C1Cc2c(-c3ccc4c(c3)OCO4)ccnc2O1 (stereo unspecified)	–	–	–	–	64.8	–	–	–	GDH-TPI dose=2.91
CCc1ccccc1NC(=O)c1cc2sccc2n1C	–	–	–	–	–	–	·	·
Cn1c(C(=O)OCC(=O)NCC2CCCO2)cc2sccc21 (stereo unspecified)	–	–	–	–	–	–	·	·
CCOC(=O)CNc1c(-c2ccc(O)cc2)nc2ccccn12	–	–	23116	–	40	–	–	–
Cc1cc(N2CCOCC2)nc2ccc(NC(=S)N3CCCCC3C)cc12 (stereo unspecified)	–	–	–	–	35.9	–	121.9	95.1
CCCc1cc(=O)oc2cc(C)cc(O)c12	–	–	–	–	–	–	·	·
O=C(O)CCn1c(-c2ccccc2)cc2ccccc21	–	–	–	–	58	–	–	16
OC1c2c(F)cccc2N=C2CCCCN21 (stereo unspecified)	–	–	–	–	37.6	–	176.4	161.8
COc1cc2c(cc1OC)CN(Cc1ccc(F)cc1)CC2	–	–	–	–	42.9	–	64.0	45.5
COc1ccc(OC)c(C(C)NC(=O)Nc2ccccc2)c1 (stereo unspecified)	–	–	–	–	–	–	·	·
SMILES	BoNT-A LC inh2	BoNT-F LC inh	Autofluor counter	GDH-TPI counter-1	FBA Mtb inh	Anthrax LF inh2	Mtb FBA confirm	GDH-TPI counter-2	others
Cc1cc2cc(CCNC(=O)c3ccc(S(=O)(=O)N4CCCC4)cc3)c(=O)[nH]c2cc1C	–	–	–	–	–	–	·	·
O=C(N/N=C/c1cc(Cl)ccc1O)c1ccc(Br)cc1	–	–	–	–	26.9	–	77.9	56.6
O=C(NN=Cc1ccc(F)cc1)c1ccccc1NS(=O)(=O)c1cccs1	–	–	–	–	–	–	·	·
Cn1nnnc1SCC(=O)N1CCc2ccccc2C1	–	–	–	–	–	–	·	·
CCOc1ccc(NC(=O)N(C2CCCCC2)C2CCN(C(C)=O)CC2)cc1	–	–	–	–	–	–	·	·
CCCC(O)(c1ccc(OC)cc1)C(CN1CCOCC1)c1ccc(Cl)cc1 (stereo unspecified)	–	–	–	–	–	–	·	·
CC1(C)Cc2c(C#N)c(N3CCOCC3)nc(Cc3ccccc3)c2CO1	–	–	–	–	35.3	–	64.8	51.9
O=C(COC(=O)C12CC3CC(CC(C3)C1)C2)Nc1ncc(Cl)cc1Cl	?	–	–	–	–	–	·	·
CCOC(=O)c1nc(Nc2ccccc2CC)c2ccccc2n1	–	–	–	–	–	–	·	·
CCCC(=O)NC(=S)Nc1c(C)cc(Br)cc1C	–	–	–	–	–	–	·	·
CC(C)n1cnc2c(Nc3cccc(F)c3)nc(NCCO)nc21	–	–	–	–	32	–	109	91
Cc1ccc(-n2nc(C)c3c(C)c(CCC(=O)O)c(C)nc32)cc1	–	–	–	–	68	–	184	117
CC1(C)Oc2ccc3ccc(=O)oc3c2C[C@H]1O[C@@H]1O[C@H](CO)[C@@H](O)[C@H](O)[C@H]1O	–	–	–	–	55.1	–	–	11.6
Cc1sc(NC(=O)CCl)c(C(=O)c2ccccc2)c1C	–	–	?	–	–	–	·	·
O=c1c(-c2ccccc2)coc2c(CN3CCCC3)c(O)ccc12	–	–	–	–	82.5	–	144.7	123.1
CC1(C(=O)Nc2ccc3c(c2)OCO3)Cc2c(-c3ccccc3)ccnc2O1 (stereo unspecified)	–	–	–	–	–	–	·	·
O=C(O)CCCNC(=O)/C(=C\C=C\c1ccccc1)NC(=O)c1ccccc1Cl	–	–	–	–	–	–	·	·
CC(C)c1nc2oc3c(NCC4CCCO4)ncnc3c2c2c1CCC2 (stereo unspecified)	–	–	–	–	57	–	181	151
Cc1c(C(=O)Nc2ccc(F)cc2)c2ccccn2c1CCc1ccncc1	–	–	–	–	32.1	–	+	+
Cn1c(=O)c2cc(NC(=O)NCc3ccc(F)cc3)ccc2n1C/C=C/c1ccccc1	–	–	–	–	59.5	–	–	24.6
